Results from PubChem BioAssay (EPA / NIEHS).
Calls of active or inactive are those of the source. Rule for the calls: active = hit-call score of the fitted dose curve at least 0.9, where 1 is the maximum; inactive = score below 0.9.

Legend:
[1] = ATG_CRE_CIS: Attagene CIS-FACTORIAL HepG2 Assay for human cAMP Responsive Element (CRE) binding protein 3 (AID 2282926); conditions: HepG2 CRE cis-reporter, Attagene multiplexed mRNA; actives raise or lower the signal
Procedure, shortened: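 HepG2 cells transiently transfected with cis-element-driven multiple reporter transcription units; CRE reporter mRNA measured 24 h after dosing by RT-PCR, 6-FAM labelling, HpaI digestion and capillary electrophoresis. Bidirectional fit versus DMSO baseline.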

[2] = target: CCAAT/enhancer-binding protein beta (Homo sapiens) (UniProt P17676); assay: ATG_C_EBP_CIS: Attagene CIS-FACTORIAL HepG2 Assay for human CCAAT/Enhancer Binding Protein (C/EBP) beta (AID 2282927); conditions: HepG2 Attagene cis-factorial transcription factor reporter; actives raise or lower the signal
Sequence of CCAAT/enhancer-binding protein beta (Homo sapiens) (P17676 whole entry, looked up): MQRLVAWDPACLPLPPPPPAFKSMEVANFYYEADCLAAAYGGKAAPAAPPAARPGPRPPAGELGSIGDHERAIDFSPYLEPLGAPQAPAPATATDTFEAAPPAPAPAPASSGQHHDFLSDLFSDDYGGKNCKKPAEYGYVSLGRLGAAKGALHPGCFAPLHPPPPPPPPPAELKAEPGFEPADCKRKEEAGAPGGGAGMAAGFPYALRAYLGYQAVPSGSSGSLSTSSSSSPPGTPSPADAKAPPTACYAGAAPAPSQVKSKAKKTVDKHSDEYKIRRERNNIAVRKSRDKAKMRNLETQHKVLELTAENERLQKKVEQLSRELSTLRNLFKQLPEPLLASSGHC
Procedure, shortened: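 RT-PCR/capillary electrophoresis fluorescence of reporter mRNA, 24 h post-dose, in HepG2 cells carrying transfected cis-promoter reporter units. Bidirectional curve fitting against DMSO baseline captures gain or loss of signal.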

[3] = ATG_CMV_CIS: Attagene CIS-FACTORIAL HepG2 Assay for human CMV (Internal Marker) (AID 2282928); conditions: HepG2 CMV promoter reporter, transcription factor profiling; actives raise or lower the signal;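 note: endpoint acts as a background internal control marker rather than a target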
Procedure, shortened: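 Cell system: HepG2, transiently transfected multiple reporter units under cis promoters. Exposure: 24 h. Detection: RT-PCR, FAM labeling, HpaI digestion, capillary electrophoresis. Analysis: bidirectional, DMSO baseline.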

[4] = ATG_AP_2_CIS: Attagene CIS-FACTORIAL HepG2 Assay for human Activator Protein 2 (AP-2) (AID 2282932); conditions: HepG2 AP-2 cis-reporter, Attagene transcription factor profiling; actives raise or lower the signal
Procedure, shortened: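 HepG2 cells were transiently transfected with multiple cis-promoter reporter transcription units and dosed for 24 h. Reporter mRNA was measured by RT-PCR with capillary electrophoresis fluorescence; bidirectional fits relative to DMSO baseline.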

[5] = ATG_BRE_CIS: Attagene CIS-FACTORIAL HepG2 Assay for human Bone Morphogenetic Protein (BMP) Response Element (BRE) (AID 2282933); conditions: HepG2 BMP response element reporter, Attagene transcription factor profiling; actives raise or lower the signal
Procedure, shortened: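 Gain- or loss-of-signal was derived by bidirectional fitting against DMSO controls. The signal came from reporter mRNA, measured by RT-PCR and capillary electrophoresis, in HepG2 cells transiently carrying multiple reporter units and dosed for 24 h.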

[6] = target: Transcription factor E2F1 (Homo sapiens) (UniProt Q01094); assay: ATG_E2F_CIS: Attagene CIS-FACTORIAL HepG2 Assay for human E2F Transcription Factor 1 (AID 2282935); conditions: HepG2 Attagene cis-reporter, E2F reporter RNA transcripts; actives raise or lower the signal
Sequence of Transcription factor E2F1 (Homo sapiens) (Q01094 whole entry, looked up): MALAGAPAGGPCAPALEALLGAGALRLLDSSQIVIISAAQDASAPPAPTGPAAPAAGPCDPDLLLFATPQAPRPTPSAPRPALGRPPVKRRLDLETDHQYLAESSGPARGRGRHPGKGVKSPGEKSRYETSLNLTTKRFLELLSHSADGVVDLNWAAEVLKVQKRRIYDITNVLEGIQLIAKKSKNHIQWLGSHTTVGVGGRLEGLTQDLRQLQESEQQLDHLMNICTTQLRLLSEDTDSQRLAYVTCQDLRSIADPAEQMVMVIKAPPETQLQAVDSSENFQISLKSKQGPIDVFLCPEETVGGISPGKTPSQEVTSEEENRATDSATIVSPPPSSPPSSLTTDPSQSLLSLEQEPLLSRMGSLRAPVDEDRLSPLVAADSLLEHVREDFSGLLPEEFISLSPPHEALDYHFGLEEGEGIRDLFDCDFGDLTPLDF
Procedure, shortened: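 HepG2 cells transiently transfected with multiplexed cis-element reporter units, dosed for 24 h. Reporter mRNA measured by RT-PCR, 6-FAM primer-extension labeling, HpaI digestion and capillary electrophoresis; bidirectional fit versus DMSO baseline.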

[7] = ATG_E_Box_CIS: Attagene CIS-FACTORIAL HepG2 Assay for human Enhancer Box (E-box) (AID 2282936); conditions: HepG2 E-box cis-reporter transcription, actives raise or lower the signal
Procedure, shortened: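 HepG2 cells transiently transfected with multiplexed cis-element reporter units sensing endogenous transcription factor activity; 24 h compound exposure. Reporter mRNA measured by RT-PCR, 6-FAM primer extension, HpaI digestion and capillary electrophoresis; bidirectional fit versus DMSO.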

[8] = ATG_M_61_CIS: Attagene CIS-FACTORIAL HepG2 Assay for M61 Transcription Factor (Internal Marker) (AID 2282937); conditions: HepG2 Attagene CIS-FACTORIAL M61 internal marker reporter; actives raise or lower the signal
Procedure, shortened: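 Cells were transfected with reporter units under cis-regulatory promoters, treated with chemicals for 24 h, then lysed for RNA. Reporter transcripts were quantified by RT-PCR and capillary electrophoresis, and activity was fitted bidirectionally against DMSO.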

[9] = ATG_EGR_CIS: Attagene CIS-FACTORIAL HepG2 Assay for human Early Growth Response 1 (EGR1) (AID 2282938); conditions: HepG2 Attagene CIS-FACTORIAL EGR reporter mRNA; actives raise or lower the signal
Procedure, shortened: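 Endogenous TF activity in HepG2 liver cells was gauged through cis-promoter reporter constructs transiently transfected. After 24 h dosing, reporter mRNA was quantified by RT-PCR and capillary electrophoresis, and curves fitted in both directions versus DMSO.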

[10] = ATG_Ets_CIS: Attagene CIS-FACTORIAL HepG2 Assay for human Erythroblast Transformation Specific (ETS) (AID 2282941); conditions: HepG2 ETS cis-reporter transcription, actives raise or lower the signal
Procedure, shortened: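 After transient cis-reporter transfection, HepG2 cells receive test chemical for 24 h. Reporter mRNA levels, measured by RT-PCR and capillary electrophoresis fluorescence, are analysed bidirectionally relative to the DMSO baseline.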

[11] = ATG_FoxO_CIS: Attagene CIS-FACTORIAL HepG2 Assay for human Forkhead box O (FoxO) (AID 2282943); conditions: HepG2 Attagene cis-reporter, FoxO element, mRNA; actives raise or lower the signal
Procedure, shortened: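 HepG2 cells transiently transfected with cis-promoter-driven multiple reporter transcription units; 24 h after chemical dosing, reporter mRNA quantified by RT-PCR, fluorescent primer extension, HpaI digestion and capillary electrophoresis. Bidirectional fitting versus DMSO baseline.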

[12] = ATG_GLI_CIS: Attagene CIS-FACTORIAL HepG2 Assay for human Zinc Finger Protein GLI1 (AID 2282945); conditions: HepG2, Attagene cis-factorial reporter mRNA, GLI element; actives raise or lower the signal
Procedure, shortened: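 HepG2 cells transiently transfected with cis-promoter multiplexed reporter units report endogenous transcription factor activity. After 24 h chemical exposure, reporter mRNA was quantified by RT-PCR, 6-FAM labelling, HpaI digestion and capillary electrophoresis, with bidirectional fitting against DMSO.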

[13] = ATG_ISRE_CIS: Attagene CIS-FACTORIAL HepG2 Assay for human Interferon Regulatory Factor 1 (IRF1) binding to an Interferon-Stimulated Response Element (ISRE) (AID 2282948); conditions: HepG2 ISRE cis-reporter (Attagene), mRNA transcription readout; actives raise or lower the signal
Procedure, shortened: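 Quantitation relies on labelled RT-PCR fragments separated by capillary electrophoresis. Human HepG2 cells bearing cis-promoter reporter constructs were treated 24 h; DMSO served as baseline for bidirectional fitting.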

[14] = ATG_M_32_CIS: Attagene CIS-FACTORIAL HepG2 Assay for M32 Transcription Factor (Internal Marker) (AID 2282949); conditions: HepG2 Attagene cis-factorial M32 reporter, mRNA; actives raise or lower the signal;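 note: background control marker of the multiplexed CIS panel rather than a real target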
Procedure, shortened: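 Internal background marker read-out: RT-PCR/capillary electrophoresis fluorescence of reporter transcripts from transiently transfected HepG2 cells after 24 h chemical exposure. Activity fitted bidirectionally relative to DMSO negative control.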

[15] = ATG_M_06_CIS: Attagene CIS-FACTORIAL HepG2 Assay for M06 Transcription Factor (Internal Marker) (AID 2282950); conditions: HepG2 Attagene CIS-FACTORIAL M06 internal marker reporter; actives raise or lower the signal
Procedure, shortened: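 Fluorescence-labelled RT-PCR products from cis-promoter reporter units, cut with HpaI and resolved by capillary electrophoresis, give the signal. Cells are human HepG2, dosed for 24 h. Serves as background control, fitted relative to DMSO.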

[16] = ATG_MRE_CIS: Attagene CIS-FACTORIAL HepG2 Assay for human Metal Responsive Element (MRE) (AID 2282954); conditions: HepG2 MRE cis-reporter transcription, Attagene multiplex; actives raise or lower the signal
Procedure, shortened: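 HepG2 cells transiently transfected with multiple cis-element reporter units measure endogenous MTF1-driven transcription. After 24 h compound exposure, reporter mRNA is quantified by RT-PCR with 6-FAM labelling, HpaI digestion and capillary electrophoresis; bidirectional fits versus DMSO.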

[17] = ATG_PXRE_CIS: Attagene CIS-FACTORIAL HepG2 Assay for human Pregnane X Receptor Element (PXRE) (AID 2282957); conditions: HepG2 Attagene CIS-FACTORIAL PXRE reporter, mRNA; actives raise or lower the signal
Procedure, shortened: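 HepG2 cells transiently transfected with cis-element-driven multiplexed reporter units; after 24 h chemical exposure, reporter mRNA measured by RT-PCR, 6-FAM labelling, HpaI digestion and capillary electrophoresis. Bidirectional fitting relative to DMSO.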

[18] = ATG_Sox_CIS: Attagene CIS-FACTORIAL HepG2 Assay for human SRY-box transcription factor (SOX) (AID 2282960); conditions: HepG2 Attagene cis-factorial SOX reporter, mRNA; actives raise or lower the signal
Procedure, shortened: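 Transient MRTU transfection of HepG2; 24 h compound incubation; TriZol RNA, oligo(dT) RT, PCR, 6-FAM primer extension, HpaI cut, CE. Bidirectional fit, DMSO = baseline.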

[19] = target: Transcription factor Sp1 (Homo sapiens) (UniProt P08047); assay: ATG_Sp1_CIS: Attagene CIS-FACTORIAL HepG2 Assay for human Specificity Protein 1 (Sp1) (AID 2282961); conditions: HepG2 Sp1 cis-reporter transcription, actives raise or lower the signal
Sequence of Transcription factor Sp1 (Homo sapiens) (P08047 whole entry, looked up): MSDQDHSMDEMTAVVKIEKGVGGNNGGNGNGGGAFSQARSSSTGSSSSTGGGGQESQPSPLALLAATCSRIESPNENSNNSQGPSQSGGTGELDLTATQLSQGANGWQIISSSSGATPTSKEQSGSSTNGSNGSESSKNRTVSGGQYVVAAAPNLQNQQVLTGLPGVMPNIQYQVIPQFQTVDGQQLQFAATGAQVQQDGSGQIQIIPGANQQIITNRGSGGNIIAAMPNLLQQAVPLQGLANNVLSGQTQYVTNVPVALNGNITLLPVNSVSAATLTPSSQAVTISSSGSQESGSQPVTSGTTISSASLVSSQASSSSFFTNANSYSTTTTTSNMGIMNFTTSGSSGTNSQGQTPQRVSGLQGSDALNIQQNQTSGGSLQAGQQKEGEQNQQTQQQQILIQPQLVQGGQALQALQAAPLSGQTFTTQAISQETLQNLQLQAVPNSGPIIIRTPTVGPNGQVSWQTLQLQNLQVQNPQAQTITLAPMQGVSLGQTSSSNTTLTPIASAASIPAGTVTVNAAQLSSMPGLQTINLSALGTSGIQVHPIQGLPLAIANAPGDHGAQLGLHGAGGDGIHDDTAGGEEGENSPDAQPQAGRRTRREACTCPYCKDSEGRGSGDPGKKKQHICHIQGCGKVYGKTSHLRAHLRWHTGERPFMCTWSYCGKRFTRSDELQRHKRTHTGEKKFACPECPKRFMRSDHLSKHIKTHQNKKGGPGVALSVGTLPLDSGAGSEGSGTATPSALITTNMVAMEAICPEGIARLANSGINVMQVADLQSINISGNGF
Procedure, shortened: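 Endogenous Sp1 activity was gauged in human liver HepG2 cells bearing transfected reporter units under a cis-regulating promoter. After 24 h dosing, reporter mRNA was quantified by RT-PCR with capillary electrophoresis, and activity fitted bidirectionally versus DMSO.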

[20] = ATG_SREBP_CIS: Attagene CIS-FACTORIAL HepG2 Assay for human Sterol Regulatory Element Binding (SREBP) (AID 2282962); conditions: HepG2 Attagene cis-factorial SREBP reporter, mRNA; actives raise or lower the signal
Procedure, shortened: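 Twenty-four hours after chemical dosing of transfected HepG2 cultures, reporter RNA was converted to cDNA, amplified, end-labelled with 6-FAM and resolved by capillary electrophoresis. Responses were fitted relative to DMSO.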

Measured: AC50

O=C(O)c1nc(Cl)c(Cl)c(Cl)c1Cl
active: [17] 73 µM
inactive: all other assays above

O=[N+]([O-])c1ccccc1C(F)(F)F
inactive: all assays above

O=C1CCCCCCCCCCCCCC1
active: [17] 9.14 µM | [19] 47.6 µM
inactive: all other assays above

c1cc[c]([Bi]([c]2ccccc2)[c]2ccccc2)cc1
active: [17] 4.08 µM
inactive: all other assays above

CC[N+](CC)(CC(=O)Nc1c(C)cccc1C)Cc1ccccc1 (tested in a mixture with another compound)
active: [17] 21.8 µM
inactive: all other assays above

C=C1CC[C@H]2C[C@@H]1C2(C)C
active: [1] 26 µM | [5] 26.1 µM | [17] 11.5 µM
inactive: all other assays above

O=[N+]([O-])c1ccc2nc[nH]c2c1
inactive: all assays above
